Paper PMC4336329 (PLoS ONE, 2015)
The whole screen tested about 310,000 compounds, of which about 14,000 (4.5%) showed an effect of 50% or more. Effects have a minus sign here. The list comes from a sample in which strong results are over-represented; it also holds similar structures and randomly drawn compounds.

biological target: human ether-à-go-go-related gene (hERG) potassium channel (human, UniProt Q12809); experiment: primary screen, population patch clamp on CHO cells stably expressing hERG; higher = less effect of the substance
Sequence (Q12809 whole entry, looked up): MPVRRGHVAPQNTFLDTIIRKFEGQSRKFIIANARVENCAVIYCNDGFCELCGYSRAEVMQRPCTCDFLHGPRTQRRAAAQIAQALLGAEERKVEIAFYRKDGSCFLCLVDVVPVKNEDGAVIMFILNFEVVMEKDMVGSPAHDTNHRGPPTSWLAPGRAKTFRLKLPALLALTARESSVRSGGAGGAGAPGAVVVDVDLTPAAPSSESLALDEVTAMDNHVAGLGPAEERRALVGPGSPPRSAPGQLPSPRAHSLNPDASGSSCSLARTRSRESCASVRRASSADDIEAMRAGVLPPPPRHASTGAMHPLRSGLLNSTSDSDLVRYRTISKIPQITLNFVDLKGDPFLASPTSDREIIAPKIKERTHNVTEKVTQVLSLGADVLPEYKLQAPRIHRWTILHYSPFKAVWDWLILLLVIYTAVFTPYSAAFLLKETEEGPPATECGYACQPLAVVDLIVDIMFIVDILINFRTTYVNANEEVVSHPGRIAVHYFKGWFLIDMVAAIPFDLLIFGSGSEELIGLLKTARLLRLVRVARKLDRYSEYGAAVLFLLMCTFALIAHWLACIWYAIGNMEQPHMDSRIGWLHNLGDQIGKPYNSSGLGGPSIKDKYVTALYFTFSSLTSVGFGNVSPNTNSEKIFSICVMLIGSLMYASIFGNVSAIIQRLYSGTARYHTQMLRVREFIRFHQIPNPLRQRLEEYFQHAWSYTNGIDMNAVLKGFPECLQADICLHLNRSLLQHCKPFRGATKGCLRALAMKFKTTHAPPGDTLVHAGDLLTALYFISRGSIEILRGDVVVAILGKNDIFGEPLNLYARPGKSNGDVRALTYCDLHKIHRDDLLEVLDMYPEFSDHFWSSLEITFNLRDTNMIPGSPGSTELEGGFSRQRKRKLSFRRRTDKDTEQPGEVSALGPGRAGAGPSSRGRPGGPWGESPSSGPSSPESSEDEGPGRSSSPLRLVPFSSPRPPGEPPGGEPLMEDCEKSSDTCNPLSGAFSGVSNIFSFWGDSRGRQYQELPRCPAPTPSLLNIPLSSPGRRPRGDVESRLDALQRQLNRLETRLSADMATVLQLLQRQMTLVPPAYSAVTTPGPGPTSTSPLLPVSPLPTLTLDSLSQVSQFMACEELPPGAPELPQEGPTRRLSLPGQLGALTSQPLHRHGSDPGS
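Note: peak tail current of the secondary pulse compared with the same well before compound.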

Compound | hERG current change (%, negative = inhibition) at 10uM [%]
O=C(CCN1C(=O)/C(=C/c2ccc(F)cc2)SC1=S)NC1C=CS(=O)(=O)C1 (stereo not shown) | -15.2
Fc1ccc(-n2cc(-c3ccccc3)[n+]3c2SCC3)cc1.[Br-] | -22.7
COc1ccc(NC(=S)NCc2ccc(F)cc2)c(OC)c1 | 1.54
O=C(COC(=O)[C@@H]1CCCN1S(=O)(=O)c1ccc(Cl)cc1)NC1CCS(=O)(=O)C1 (stereo partly shown) | -14.7
CC1CCCCN1CCNC(=O)CN1C(=O)CSc2ccc(S(=O)(=O)N3CCCCC3)cc21 (stereo not shown) | -17.6
CN1CCN(S(=O)(=O)c2ccc(N(C)Cc3ccc(OC(F)F)cc3)c([N+](=O)[O-])c2)CC1 | -60.8
CCN(CC)CCN(C(=O)c1ccc(C(=O)c2ccccc2)cc1)c1nc2c(OC)cccc2s1.Cl | -68
CN1CCN(C(=O)CC2(CC(=O)O)CCCC2)CC1.Cl | -1.66
CN(C)CCNc1c2c(nc3ccccc13)CCC2 | -0.291
COc1cccc(CNCCc2c[nH]c3ccccc23)c1OCc1ccccc1.Cl | -47
CCOc1ccc(C(=O)Nc2ccccc2CC)cc1[N+](=O)[O-] | -21.9
O=C(c1ccc2c(c1)OCO2)C1CCCN(Cc2cccc(C(F)(F)F)c2)C1 (stereo not shown) | -20.5
CC12CCC(=O)N1C(C(=O)Nc1ccccc1N1CCCCC1)CS2 (stereo not shown) | -15.9
O=C(c1cccc(F)c1)N1CCN(c2ccc([N+](=O)[O-])c3cccnc23)CC1 | -66.1
CC(=O)c1c(NCCc2ccccc2)nc(=S)n(-c2ccccc2)c1C | 7.04
Cc1[nH]c2ccccc2c1C(=O)C(=O)NC1CC(=O)N(c2ccc(F)cc2)C1 (stereo not shown) | -51.9
Cc1nc2ccccn2c1C(=O)NCc1cccnc1 | -3.36
O=C(CSc1oc(-c2cccs2)nc1S(=O)(=O)c1ccccc1)NC1CCCCC1 | 17.7
O=C(NNC(=O)C1CC=CCC1)c1ccccc1O (stereo not shown) | -4.58
CCc1cccc(OCC2Cn3c(nc4c3c(=O)n(C)c(=O)n4C)O2)c1 (stereo not shown) | 3.18
CC(=O)c1cccc(OCC(O)CNCCOc2ccc(C)cc2)c1 (stereo not shown) | -36.5

Compound | hERG current change (%, negative = inhibition) at 10uM [%]
Br.COc1ccc(CNCc2ccc(F)cc2)c(OC)c1 | -79
CSCC(=O)N1CCCC(CO)(CCCc2ccccc2)C1 (stereo not shown) | -4.78
CCn1c(=O)c(C(=O)CN(C)Cc2ccc(F)cc2)c(N)n(Cc2ccccc2)c1=O | -71
COc1ccc(S(=O)(=O)N2CCN(Cc3c[nH]c4ccccc34)CC2)cc1 | -24.9
Cc1scc(C(=O)N/N=C/c2ccco2)c1C | 2.52
CCN1CCc2c(sc(NC(=O)C3CCCCC3)c2C(=O)OC)C1.Cl | -17.4
COCC(=O)N(CCc1ccc(OC)c(OC)c1)Cc1nc2ccccc2c(=O)[nH]1 | -8.28
CCC(=O)N1CCc2cc(S(=O)(=O)NC(CC(C)C)C(=O)N3CCc4ccccc43)ccc21 (stereo not shown) | -2.28
CCCNC(=O)OCc1cccnc1Sc1ccc(C)cc1 | -30
CN1CCN(CCn2c(=S)[nH]c3ccccc3c2=O)CC1 | 6.07
Cc1ccc(S(=O)(=O)Nc2ccccc2/C=N/c2nc3ccccc3n2C)cc1 | -13.5
Cc1cccc(OCCCCNCc2ccccc2)c1.O=C(O)C(=O)O | -38.1
Cc1cnc(C(=O)N2CCCC(N3CCN(c4cccc(C(F)(F)F)c4)CC3)C2)cn1 (stereo not shown) | -39.7
Fc1ccc(OCc2nc(-c3cccs3)no2)cc1 | -9.58
CCS(=O)(=O)N1CCCC(C(=O)NCCc2ccc(OC)c(OC)c2)C1 (stereo not shown) | 13.1
COc1ccc(-n2cc(CN(C)Cc3n[nH]c(=O)[nH]3)c(-c3cccc(F)c3)n2)cc1 | -15.4
Oc1ccc(Br)cc1CN1CCCCCCC1 | -47.6
CCc1cccc(NC(=O)c2cnn(-c3ccccc3)c2C)c1 | -56
CN1C[C@@H]2C(c3ccc(C(F)(F)F)cc3)C3(c4cccnc4)CC2(C3)[C@H]1c1ccccc1 (stereo partly shown) | -60
COc1ccc(NC(=S)NCc2ccco2)c(OC)c1 | -2.08
COc1ccc(-n2c(Cc3cc(=O)[nH]c(=O)[nH]3)nnc2SCC(=O)Nc2cc(C(F)(F)F)ccc2Cl)cc1 | -3.73

Compound | hERG current change (%, negative = inhibition) at 10uM [%]
Cc1cc(=O)oc2cc(NC(=O)C3CC(=O)N(Cc4ccccc4)C3)ccc12 (stereo not shown) | 5.29
CCOc1ccc(NC(=O)c2ccc(NC(=O)c3ccc(CN4CCOCC4)cc3)cc2)cc1 | 9.33
O=C(Cc1ccc(F)cc1)N1CCN(c2ccc(F)cc2)CC1 | 0.483
COCCCNC(=S)Nc1ccc2nc3n(c(=O)c2c1)CCCCC3 | 7.89
Cc1ccc(CNC(=O)C2CCCN(c3nc4ccccc4o3)C2)cc1 (stereo not shown) | -1.06
CCn1c(SCC(=O)Nc2cccc(C)n2)nnc1-c1ccco1 | -50.9
CCCN(CCC)CCCNc1ccc(C(=O)Nc2cccc(OC)c2)cc1[N+](=O)[O-].Cl | -76.3
Cc1cccc(NC(=O)CC2c3ccccc3Oc3ccccc32)c1 | 18
CCCOc1ccc(C(=O)C(CN2CCCC2)c2ccccc2)cc1.Cl (stereo not shown) | -65.8
CCOC(=O)c1c(NC(=O)CN2CCN(C(=O)c3ccco3)CC2)sc(C)c1C | -8.41
Cc1noc(C)c1S(=O)(=O)N1CCCC(C(=O)NCc2ccccn2)C1 (stereo not shown) | 3.78
CCOC(=O)N1CCC(N2C(=O)c3ccccc3C2Nc2cc(C)cc(C)c2)CC1 (stereo not shown) | -21.8
COc1ccc(Cn2nnnc2C(c2cc3cccc(C)c3[nH]c2=O)N2CCN(C)CC2)cc1 (stereo not shown) | 29.6
Br.CC(C)(C)c1ccc(OCC(=O)NN2Cc3ccccc3C2=N)cc1 | -65.5
Cc1ccc(S(=O)(=O)N2c3ccccc3OCC2C(C)(C)C)cc1 (stereo not shown) | 4.08
CCC1CCCCN1CCCNC(=O)CC1Oc2ccc(C)cc2NC1=O (stereo not shown) | -7.95
Cc1ccc(CN2CCc3c(OCC(=O)Nc4cc(C)ccc4C)cccc3C2=O)cc1 | 4.23
O=C(N/N=C/c1cn(-c2ccccc2)nc1-c1cc2ccccc2o1)c1c[nH]c2ccccc12 | 13.2
O=C(O)CN(Cc1ccco1)S(=O)(=O)c1ccccc1 | 11.6
O=C(CN1CCCCCC1)Nc1ccccc1Cl | 6.75
COc1ccc(/C=N/n2c(=O)[nH]c3c([nH]c4ccc(Cl)cc43)c2=O)cc1CN1CCCCC1 | -13

Compound | hERG current change (%, negative = inhibition) at 10uM [%]
Cc1cc(C)nc(N2CCCC(CCC(=O)NCc3ccc(F)c(F)c3)C2)n1 (stereo not shown) | -1.25
CCCCOc1cccc(C(=O)N(Cc2ccccc2)C2CCS(=O)(=O)C2)c1 (stereo not shown) | -14.2
Cc1ccc(NC(=O)CSc2nc(=O)n(CCCN3CCOCC3)c3c2CCCC3)c(C)c1 | -36.7
O=C(C1=C[C@@H](c2csc3ccccc23)C[C@@H](OCc2ccc(CO)cc2)O1)N1CCOCC1 | -27.5
O=C(CCCCCn1c(SCC(=O)c2ccccc2)nc2ccccc2c1=O)NCc1ccco1 | 10.8
O=C1C2=C(SCCS2)C(=O)N1CCCO | 4.66
Cc1cccc2cc(CN(CCN3CCCC3)C(=O)NC3CCCCC3)c(=O)[nH]c12 | -57
CCN(CC)C(=O)CC(c1ccc2c(c1)OCO2)c1c(O)cc(OC)cc1OC (stereo not shown) | -2.77
COc1ccc(/C=C2\SC(=S)N(CCC(=O)NCCCn3ccnc3)C2=O)cc1 | -28.5
CCOC(=O)c1cccc(N2C(=O)c3ccccc3S2(=O)=O)c1 | -59.5
CCN(CC)CCNC(=O)c1cc2c(-c3cccc(OC)c3)nn(C)c2s1 | -31.8
CCCCNC(=O)[C@H]1C[C@H]1[C@@H](O)[C@H](CO)NC(=O)[C@H](CC(C)C)NC(=O)OC(C)(C)C | 16.1
CCNc1ccc(C(=O)O)cc1N | 9.77
Cc1cc(C)n2nc(SCC(=O)NC(=O)c3ccccc3Cl)nc2n1 | 0.516
COc1cccc(CNC(=O)CCC2CCCN(c3cc(C)nc(N(C)C)n3)C2)c1 (stereo not shown) | -62.4
Cl.c1ccc(CNc2c3c(nc4ccccc24)CCC3)cc1 | -75.3
CCN(CC)S(=O)(=O)c1cc(OC)c(C)cc1C | -5.58
CCC1CCc2sc(C(=O)NCC(c3ccccc3OC)N3CCCC3)cc2C1 (stereo not shown) | -63.6
C=CCN1C(=O)c2ccc(C(=O)N3CCN(S(=O)(=O)c4cccc([N+](=O)[O-])c4)CC3)cc2C1=O | -30.4
